{"source": "PubChem BioAssay (NCATS)", "note": "The source made the active and inactive calls. Calls come from the whole dose curve; as a rule, active = well fitted activation curve with a large enough effect; inconclusive = small, poorly fitted or top-dose-only effect; inactive = flat fitted curve, though single readings scatter. Potency is the fitted concentration of half-maximal effect."}
{"assay": "Cellular Toxicity (caspase-3) HepG2 (AID 654);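 for caspase-3 activation: cells exposed to compound for 16 hours before reading; 0% = DMSO alone and 100% = caspase signal from 100 µM tamoxifen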", "details": "HepG2 caspase-3 activation, luminescence; series mostly up to 92.2 µM; caspase-3 activation: at the top concentration", "description": "NIH Chemical Genomics Center [NCGC]\nNIH Molecular Libraries Screening Centers Network [MLSCN]\nNational Institutes of Environmental Health Sciences [NIEHS]\nNational Toxicology Program [NTP]\nWe have developed a 1536-well cell-based assay for quantitative high throughput screening (qHTS) against a number of cell lines to determine in vitro caspase 3/7 of small molecules. This particular assay uses the HepG2 cell line which is derived from human hepatocellular carcinoma.\nNCGC Assay Protocol Summary:\nThe Caspase-Glo 3/7 assay (Promega) is a homogeneous method to measure caspase-3 and caspase-7 activities in cultured cells. The quantitation of caspase 3/7 activity is based on the cleavage of a peptide-aminoluciferin substrate. After caspase cleaves the substrate the free aminoluciferin is liberated and serves as the substrate of luciferase, which generates the light. The luminescent signal is proportional to amount of caspase 3/7 activity present.\nUsing the Caspase-Glo 3/7 assay, the amount of caspase 3/7 activity was measured in the HepG2 cell line with complete culture medium following compound treatment for 16 hours. The assay was performed in opaque white 1536-well plates. In the screen, tamoxifen and doxorubicin were used as positive controls. Library compounds were measured for their ability to cause the activation of caspase 3/7 in the cell line, as reflected by an increase in luminescence signal, in a concentration-dependent manner. Data were normalized to the controls for basal activity (DMSO only) and 100% stimulation (100 uM tamoxifen). AC50 values were determined from concentration-response data modeled with the standard Hill equation.\nqHTS protocol for caspase 3/7 assay in HepG2 cells\n[Step] [Parameter] [Value] [Description]\n1. Reagent; 5 uL; 1500 HepG2 cells/well\n2. Time; 5 hr; 37 °C incubation\n4. Controls; 23 nL; Tamoxifen 0.23 uM to 100 uM & Doxorubicin 7.0 pM to 100 uM\n5. Time; 16 hr; 37 °C incubation\n6. Reagent; 5 uL; Caspase-Glo 3/7 reagent\n7. Time; 20 min; Room Temperature\n8. Detection; Luminescence; Viewlux plate reader\nKeywords: caspase 3/7, apoptosis, HepG2 cell line, luminescence, NTPHTS, NTPHTS_NCGC, NIEHS, EPA, DSSTox, MLSMR, MLSCN, NIH Roadmap, qHTS, NCGC"}
{"smiles": "COC(=O)CS", "caspase-3 activation": "0.175% (inactive)"}
{"smiles": "CC(C)c1ccccc1", "caspase-3 activation": "-0.527% (inactive)"}
{"smiles": "Cc1ccc2nc(-c3ccc(N)cc3)sc2c1S(=O)(=O)O", "caspase-3 activation": "-4.02% (inactive)"}
{"smiles": "O=C1CCC(=O)O1", "caspase-3 activation": "-0.339% (inactive)"}
{"smiles": "CCOc1ccccc1N", "caspase-3 activation": "-0.146% (inactive)"}
{"smiles": "CCc1ccccc1O", "caspase-3 activation": "0.879% (inactive)"}
{"smiles": "O=C(O)CNC(=O)c1ccc([N+](=O)[O-])cc1", "caspase-3 activation": "0.34% (inactive)"}
{"smiles": "CCC(C)(C)C", "caspase-3 activation": "-0.504% (inactive)"}
{"smiles": "C=CC(=O)NC(C)C", "caspase-3 activation": "0.536% (inactive)"}
{"smiles": "c1ccc2[nH]cnc2c1", "caspase-3 activation": "-0.0194% (inactive)"}
{"smiles": "CCCCCNCCCCC", "caspase-3 activation": "-0.552% (inactive)"}
{"smiles": "CCCCC(CC)COCC1CO1", "note": "(stereo not given)", "caspase-3 activation": "-0.853% (inactive)"}
{"smiles": "S=C([S-])NCCNC(=S)[S-].[Zn+2]", "caspase-3 activation": "0.265% (inactive)"}
{"smiles": "N#Cc1ccccc1", "caspase-3 activation": "0.134% (inactive)"}
{"smiles": "Cc1ccc(C)c(O)c1", "caspase-3 activation": "-0.798% (inactive)"}
{"smiles": "Cc1cccc2cccnc12", "caspase-3 activation": "0.174% (inactive)"}
{"smiles": "CCN(Cc1ccccc1)c1ccccc1", "caspase-3 activation": "-0.73% (inactive)"}
{"smiles": "CCOCC(=O)O", "caspase-3 activation": "0.153% (inactive)"}
{"smiles": "C=CCn1c(=O)n(CC=C)c(=O)n(CC=C)c1=O", "caspase-3 activation": "-0.182% (inactive)"}
{"smiles": "CC/C=C1/OC(=O)c2ccccc21", "caspase-3 activation": "-0.0252% (inactive)"}
{"smiles": "C1CCC2OC2C1", "note": "(stereo not given)", "caspase-3 activation": "0.854% (inactive)"}
{"smiles": "O=Cc1ccc(CO)o1", "caspase-3 activation": "-0.758% (inactive)"}
{"smiles": "O=[N+]([O-])c1c(Cl)cc(Cl)cc1Cl", "caspase-3 activation": "-0.397% (inactive)"}
{"smiles": "O=C(O)c1ccc(CO)o1", "caspase-3 activation": "-0.31% (inactive)"}
{"smiles": "CC1=C(/C=C/C(C)=C/C=C/C(C)=C\\C=O)C(C)(C)CCC1", "Potency": "63.1 µM (active)"}
{"smiles": "CC(C)(O)CCC(C)(C)O", "caspase-3 activation": "-0.805% (inactive)"}
{"smiles": "CCC(C)(C)C(=O)O", "caspase-3 activation": "-0.559% (inactive)"}
{"smiles": "Nc1cccc(N)c1", "caspase-3 activation": "1.71% (inactive)"}
{"smiles": "C=C(C)C(=O)OCCCCCC", "caspase-3 activation": "-0.345% (inactive)"}
{"smiles": "C/C=C(/C)C#N", "caspase-3 activation": "-0.0134% (inactive)"}
{"smiles": "Cc1ccco1", "caspase-3 activation": "-0.62% (inactive)"}
{"smiles": "C1CCCC1", "caspase-3 activation": "0.439% (inactive)"}
{"smiles": "CCC=O", "caspase-3 activation": "0.124% (inactive)"}
{"smiles": "Cc1ccc(C(=O)O)cc1", "caspase-3 activation": "-0.0127% (inactive)"}
{"smiles": "c1ccc(Oc2ccccc2)cc1", "caspase-3 activation": "0.225% (inactive)"}
{"smiles": "CCCOCC(C)OCC(C)O", "note": "(stereo not given)", "caspase-3 activation": "0.515% (inactive)"}
{"smiles": "Cc1cccc(C(=O)O)c1[N+](=O)[O-]", "caspase-3 activation": "-0.924% (inactive)"}
{"smiles": "CC/C=C/C#N", "caspase-3 activation": "0.34% (inactive)"}
{"smiles": "CC1CCC2CC1C2(C)C", "note": "(stereo not given)", "caspase-3 activation": "0.852% (inactive)"}
{"smiles": "CC(=O)C1(C)CC2=C(CCCC2(C)C)CC1C", "note": "(stereo not given)", "caspase-3 activation": "-0.103% (inactive)"}
